Compound activity deposited in PubChem by several laboratories.
This is a sample that favours compounds with a hit; in the whole collection about 1.6% have one here.
eIF4E-4G inh = eIF4E–eIF4G protein interaction inhibitors, primary screen, biochemical, uHTS, TR-FRET, eIF4GI fragment. actives 0.37% (n = 220,000). TR-FRET eIF4E-eIF4GI(517-606) binding, 2 h. inhibition, % at 21.7 µM. AID 782, 2007;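 active = inhibition above about 30%, limit read from the data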;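 also: 0% = full FRET control wells and 100% = background wells lacking eIF4GI fragment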
PABP1 MLLE inh = inhibitors of PABP1 MLLE–PAM2 peptide binding, primary screen, biochemical, fluorescence polarization, FITC-PAM2, GST-MLLE | inhibition, % at 20 µM | actives 0.36% (n = 360,000) | AID 588489, 2011; in the data active = inhibition above about 35%, passing the limit was not always enough;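 also: plate controls were DMSO wells with GST-MLLE for no effect and wells lacking GST-MLLE protein for full effect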
PABP FP inh = PABP poly(A) RNA binding inhibitors, primary screen, biochemical, fluorescence polarization, uHTS; actives 1% (n = 290,000); Polyadenylate-binding protein 1 (Homo sapiens), P11940; calls only at 35 µM;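 also: calls also rest on retests at 20 µM and on dose response follow-up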
PERK inhibitor = block of dimerizer-induced PERK translation repression, primary screen, PERK inhibitor project, CHO PERK-DD cells, SEAP luminescence, HTS | CHO PERK-DD fusion, SEAP luminescence translation reporter | inhibition, % at 5.6 µM | actives 0.17% (n = 220,000);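 active = inhibition above the mean inhibition of all tested compounds plus 3 SD, set separately per screening campaign, cut at about 2.9% in these data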;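 also: PERK kinase domain activated by AP20187 dimerizer at 100 nM; 0% = DMSO with dimerizer and 100% = rapamycin at 8.4 µM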
eIF4H inh = human eIF4H binding inhibitors, primary screen, translation initiation inhibitor project, biochemical, uHTS, fluorescence polarization; inhibition, % at 35 µM; actives 0.94% (n = 290,000); AID 2012, 2009; Eukaryotic translation initiation factor 4H (Homo sapiens), Q15056; eIF4H fluorescence polarization binding assay;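 also: calls also rest on retests at 20 µM and on dose response follow-up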
Active calls of the source: *; [ ] = another dose, or the depositor's remark. Unless noted, no rule for the calls is given here.

How did CCCn1c(C)nc2c(c1=O)c1nc3ccccc3nc1n2CCC1=CCCCC1 do in these assays?
eIF4E-4G inh: 0; PABP1 MLLE inh: 31; PABP FP inh: inactive; PERK inhibitor: -2; eIF4H inh: 26

What do the screens show for `CCOC(=O)N/N=C(\CCC(=O)O)c1cccs1`?
eIF4E-4G inh: -4; PABP1 MLLE inh: 6; PABP FP inh: inactive; PERK inhibitor: 3.0*; eIF4H inh: -1

What do the screens show for `COc1cc(C(c2nnnn2C2CCCC2)N2CCN(C(=O)c3ccco3)CC2)cc(OC)c1OC` (centres undefined)?
PABP1 MLLE inh: 3; PABP FP inh: inactive; eIF4H inh: -17

Results for COc1ccc(CCNc2nc(-c3ccc(F)cc3)c(CC(=O)O)s2)cc1OC ?
PABP1 MLLE inh: -53; PABP FP inh: active; eIF4H inh: 80

How did COc1ccc(-c2cc3ccccc3n2CC(O)Cn2nc(C)cc2C)cc1 (centres undefined) do in these assays?
eIF4E-4G inh: -11; PABP1 MLLE inh: 39; PABP FP inh: active; PERK inhibitor: -2; eIF4H inh: 78*

How did Cc1nn(C)c(C)c1N1C(=O)c2cccc3c(N)ccc(c23)C1=O do in these assays?
eIF4E-4G inh: 0; PABP1 MLLE inh: inactive; PABP FP inh: active; PERK inhibitor: 1; eIF4H inh: 129

How did C=CCn1c(C)cc(C(=O)CSc2nc3ccccc3o2)c1C do in these assays?
eIF4E-4G inh: 5; PABP1 MLLE inh: -14; PABP FP inh: active; PERK inhibitor: -1; eIF4H inh: 70*

What do the screens show for `O=C(NC(=S)Nc1ccccc1Cl)c1cncc(Br)c1`?
PABP1 MLLE inh: 43*; PABP FP inh: inactive; eIF4H inh: 1

How did CCN(CC)C(=O)Oc1ccc(Br)cc1C(=O)Nc1ccc(F)cc1F do in these assays?
eIF4E-4G inh: 4; PABP1 MLLE inh: 7; PABP FP inh: inactive; PERK inhibitor: 0; eIF4H inh: -1

What do the screens show for `Cc1cc(C)n2cc(CSCc3ccco3)nc2n1`?
eIF4E-4G inh: 6; PABP1 MLLE inh: 24; PABP FP inh: inactive; PERK inhibitor: 2; eIF4H inh: 15

How did C=CCOc1ccc(C2OC34CCCCC3C(C#N)(C#N)C2(C#N)C(=N)O4)cc1 (centres undefined) do in these assays?
eIF4E-4G inh: 0; PABP1 MLLE inh: 81; PABP FP inh: active; PERK inhibitor: 0; eIF4H inh: 84*

How did CC(C)c1nc(SCC(=O)Nc2ccc(C(=O)O)cc2)c2c3c(sc2n1)CCCC3 do in these assays?
PABP1 MLLE inh: -4; PABP FP inh: inactive; eIF4H inh: -22

How did Cc1ccc(-n2[nH]c(C)c(C=Nc3ccc4[nH]c(=O)[nH]c4c3)c2=O)cc1C do in these assays?
eIF4E-4G inh: -8; PABP1 MLLE inh: 67*; PABP FP inh: inactive; PERK inhibitor: 1; eIF4H inh: 3

How did CCC[N+](CC#CCO)(CC#Cc1ccccc1)CCC do in these assays?
eIF4E-4G inh: 91*; PABP1 MLLE inh: -1; PABP FP inh: inactive; PERK inhibitor: -1; eIF4H inh: -3

Results for O=C(CSc1ncn(-c2ccccc2)n1)Nc1ccc2c(c1)OCCO2 ?
eIF4E-4G inh: 4; PABP1 MLLE inh: 37*; PABP FP inh: inactive; PERK inhibitor: 1; eIF4H inh: 1

Results for CCCC(C)(C)C(=O)N1CCC1(C)C(=O)Nc1cccc2ccccc12 (centres undefined) ?
PABP1 MLLE inh: 3

Results for Cc1cccc(NCCNc2cccc(C)c2)c1 ?
eIF4E-4G inh: 4; PABP1 MLLE inh: 6; PABP FP inh: inactive; PERK inhibitor: 1; eIF4H inh: -7

How did COCc1cc(C)c(C#N)c(=S)[nH]1 do in these assays?
eIF4E-4G inh: 6; PABP1 MLLE inh: 37*; PABP FP inh: inactive; PERK inhibitor: 0; eIF4H inh: -7

How did COc1ccc(N=c2ssnc2Cl)cc1 do in these assays?
eIF4E-4G inh: 30*; PABP1 MLLE inh: 26; PABP FP inh: inactive; PERK inhibitor: 0; eIF4H inh: 2

Results for CCCCCC(=O)Nc1ccccc1N1CCOCC1 ?
eIF4E-4G inh: 11; PABP1 MLLE inh: -18; PABP FP inh: inactive; PERK inhibitor: 0; eIF4H inh: -2

What do the screens show for `O=C1CC(c2ccc(Cl)cc2)CC(=O)C1CS(=O)(=O)c1ccccc1` (centres undefined)?
eIF4E-4G inh: 8; PABP1 MLLE inh: 31; PABP FP inh: inactive; PERK inhibitor: -1; eIF4H inh: -4
